From PubChem BioAssay (Tox21)
Where “and” joins values, the source holds several entries; their conditions need not be identical. Equal entries are not always repeated. Records with an inconclusive call do not appear. Some compounds were tested as several samples or in several runs, with calls that do not always agree. Calls of active or inactive are those of the source. Calls come from the whole dose curve.

System: not listed separately
Test: qHTS assay to identify small molecule agonists of the AP-1 signaling pathway - cell viability counter screen (AID 1159525); note: nearly all actives have a fitted effect of over 55% in size
Conditions: ME-180 AP-1-bla cells viability, ATP luminescence, 5 h; series mostly up to 76.8 µM; viability change, negative = cytotoxic: at the top concentration
Summary of the method: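 AP-1-bla ME-180 cells in Opti-MEM with 0.5% dialyzed FBS, compound exposure 5 h at 37 C in 15-point titration. Viability read in the same wells as ATP content by CellTiter-Glo luminescence, normalised to tetra-n-octylammonium bromide and DMSO controls.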

SMILES | Potency | viability change, negative = cytotoxic
Cc1ccnc2c1NC(=O)c1cccnc1N2C1CC1 | inactive | –
CC(C(O)c1ccc(O)cc1)N1CCC(Cc2ccccc2)CC1 (stereo unspecified) | – | 9.33% [at 35.3 µM] (inactive)
NCCCCCC(=O)O | – | 2.35% [at 35.3 µM] (inactive)
NC12CC3CC(CC(C3)C1)C2 | – | 7.95% [at 35.3 µM] (inactive)
CC(=O)OCCOCCOCCOC(C)=O | inactive | –
CC[C@@H](N)CO | – | 0.134% (inactive)
CCC(CO)(CO)COCC(CC)(CO)CO | – | -3.25% (inactive)
COc1ccc(Cc2cnc(N)nc2N)cc1OC | – | -0.988% [at 35.3 µM] (inactive)
O=C(OCc1ccccc1)c1ccc(O)cc1 | inactive | –
CCCC(=O)c1ccccc1 | – | 3.77% (inactive)
COc1nc(C)nc(Cl)c1NC1=NCCN1 | – | 6.13% [at 35.3 µM] (inactive)
CCCCN(CCO)CCCC | – | -1.31% (inactive)
COc1ccc(COC(C)=O)cc1 | inactive | –
CC(=O)CC(C)=O | – | -11% (inactive)
CCN1CCCC1CNC(=O)c1cc(S(=O)(=O)CC)c(N)cc1OC (stereo unspecified) | – | 0.0019% [at 35.3 µM] (inactive)
C1COC(NC(C2CC2)C2CC2)=N1 | – | -1.75% [at 35.3 µM] (inactive)
NC(N)=NC(=O)Cc1c(Cl)cccc1Cl | – | 0.275% [at 35.3 µM] (inactive)
CCC(=O)/C=C/C1C(C)=CCCC1(C)C (stereo unspecified) | inactive | –
C=C(C)C(=O)O | inactive | –

SMILES | Potency | viability change, negative = cytotoxic
CC(C)(C)c1ccccc1 | – | 2.63% (inactive)
[Cl][In]([Cl])[Cl] | inactive | –
Cc1occc(=O)c1OC(=O)C(C)C | – | -14.6% (inactive)
NC(N)=Nc1nc(CSCC/C(N)=N/S(N)(=O)=O)cs1 | inactive | –
CCCCCCCCCCCCCCCCCl | – | -12.8% [at 15.8 µM] (inactive)
COC(c1ccccc1)(c1ccccc1)[C@H](Oc1nc(C)cc(C)n1)C(=O)O | – | -26.4% [at 35.3 µM] (inactive)
CCCCC/C=C/CC1CC(=O)OC1=O (stereo unspecified) | – | -3.73% (inactive)
O=C(O)c1cc(Cl)cc(Cl)c1 | – | -6.64% (inactive)
CCn1cc(C(=O)O)c(=O)c2cc(F)c(N3CCNC(C)C3)c(F)c21 (stereo unspecified) | – | -0.0145% [at 35.3 µM] (inactive)
O=C(O)c1cn(-c2ccc(F)cc2)c2cc(N3CCNCC3)c(F)cc2c1=O | inactive | –
CC(=O)CC(=O)Nc1ccc2[nH]c(=O)[nH]c2c1 | – | 5.82% (inactive)
OCC(CO)N[C@H]1C[C@](O)(CO)[C@@H](O)[C@H](O)[C@H]1O | – | 6.46% [at 35.3 µM] (inactive)
C#CC(C)(CC)OC(=O)c1ccccc1C(=O)O (stereo unspecified) | – | 2.51% [at 35.3 µM] (inactive)
c1cnc2cc3c(cc2n1)C1CNCC3C1 | – | -0.877% [at 35.3 µM] (inactive)
NCCO | inactive | –
CC(=O)Nc1ccc(C(=O)CCl)cc1 | – | 0.0428% (inactive)
c1ccc2c(c1)CCCC2C1=NCCN1 (stereo unspecified) | – | 12% [at 35.3 µM] (inactive)
CC(C)CCOC(=O)c1ccc(N(C)C)cc1 | – | -16.9% [at 35.3 µM] (inactive)

System: not listed separately
Test: qHTS assay to identify small molecule agonists of the AP-1 signaling pathway (AID 1159526); note: % is set by controls: 0 for no effect and ±100 for the full control effect
Conditions: ME-180 (cervical carcinoma) AP-1-bla reporter, beta-lactamase FRET ratio, 5 h; series mostly up to 76.8 µM; activation: at the top concentration

SMILES | Potency | activation
Cc1ccnc2c1NC(=O)c1cccnc1N2C1CC1 | inactive | –
CC(C(O)c1ccc(O)cc1)N1CCC(Cc2ccccc2)CC1 (stereo unspecified) | – | -4.14% [at 35.3 µM] (inactive)
NCCCCCC(=O)O | – | -7.77% [at 35.3 µM] (inactive)
NC12CC3CC(CC(C3)C1)C2 | – | -4.25% [at 35.3 µM] (inactive)
CC(=O)OCCOCCOCCOC(C)=O | inactive | –
CC[C@@H](N)CO | – | -2.86% (inactive)
CCC(CO)(CO)COCC(CC)(CO)CO | – | -0.353% (inactive)
COc1ccc(Cc2cnc(N)nc2N)cc1OC | – | -4.88% [at 35.3 µM] (inactive)
O=C(OCc1ccccc1)c1ccc(O)cc1 | – | -2.18% [at 35.3 µM] (inactive)
CCCC(=O)c1ccccc1 | – | -3.59% (inactive)
COc1nc(C)nc(Cl)c1NC1=NCCN1 | – | -7.35% [at 35.3 µM] (inactive)
CCCCN(CCO)CCCC | – | -4.06% (inactive)
COc1ccc(COC(C)=O)cc1 | inactive | –
CC(=O)CC(C)=O | – | 1.15% (inactive)
CCN1CCCC1CNC(=O)c1cc(S(=O)(=O)CC)c(N)cc1OC (stereo unspecified) | – | -3.54% [at 35.3 µM] (inactive)
C1COC(NC(C2CC2)C2CC2)=N1 | – | -3.96% [at 35.3 µM] (inactive)
NC(N)=NC(=O)Cc1c(Cl)cccc1Cl | – | -0.235% [at 35.3 µM] (inactive)
CCC(=O)/C=C/C1C(C)=CCCC1(C)C (stereo unspecified) | – | 2.92% (inactive)
C=C(C)C(=O)O | inactive | –

SMILES | Potency | activation
CC(C)(C)c1ccccc1 | – | 0.65% (inactive)
[Cl][In]([Cl])[Cl] | inactive | –
Cc1occc(=O)c1OC(=O)C(C)C | – | -5.43% (inactive)
NC(N)=Nc1nc(CSCC/C(N)=N/S(N)(=O)=O)cs1 | inactive | –
CCCCCCCCCCCCCCCCCl | – | -1.11% [at 15.8 µM] (inactive)
COC(c1ccccc1)(c1ccccc1)[C@H](Oc1nc(C)cc(C)n1)C(=O)O | – | 1.55% [at 35.3 µM] (inactive)
CCCCC/C=C/CC1CC(=O)OC1=O (stereo unspecified) | – | -5.52% (inactive)
O=C(O)c1cc(Cl)cc(Cl)c1 | – | 1.46% (inactive)
CCn1cc(C(=O)O)c(=O)c2cc(F)c(N3CCNC(C)C3)c(F)c21 (stereo unspecified) | – | -2.75% [at 35.3 µM] (inactive)
O=C(O)c1cn(-c2ccc(F)cc2)c2cc(N3CCNCC3)c(F)cc2c1=O | inactive | –
CC(=O)CC(=O)Nc1ccc2[nH]c(=O)[nH]c2c1 | – | 3.51% (inactive)
OCC(CO)N[C@H]1C[C@](O)(CO)[C@@H](O)[C@H](O)[C@H]1O | – | 6.79% [at 35.3 µM] (inactive)
C#CC(C)(CC)OC(=O)c1ccccc1C(=O)O (stereo unspecified) | – | -0.511% [at 35.3 µM] (inactive)
c1cnc2cc3c(cc2n1)C1CNCC3C1 | – | -4.92% [at 35.3 µM] (inactive)
NCCO | – | 0.59% (inactive)
CC(=O)Nc1ccc(C(=O)CCl)cc1 | – | -0.223% (inactive)
c1ccc2c(c1)CCCC2C1=NCCN1 (stereo unspecified) | – | -8.67% [at 35.3 µM] (inactive)
CC(C)CCOC(=O)c1ccc(N(C)C)cc1 | – | 20.5% [at 35.3 µM] (inactive)

Target: Retinoic acid receptor RXR-alpha (Homo sapiens) (UniProt P19793)
Test: qHTS assay to identify small molecule agonists of the RXR signaling pathway (AID 1159527); note: nearly all actives have a fitted effect of over 35% in size; note: potency is the fitted concentration of half-maximal effect; for activation: % is set by controls: 0 for no effect and ±100 for the full control effect
Conditions: HEK293T RXRa-UAS-bla, beta-lactamase ratio, 16 h; series mostly up to 76.8 µM; activation: at the top concentration
Summary of the method: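 Beta-lactamase reporter assay, agonist format. Engineered HEK 293T line, charcoal-stripped FBS at 2%, overnight (16 hr) exposure, fluorescence at 460 and 530 nm after 405 nm excitation.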

Sequence of Retinoic acid receptor RXR-alpha (Homo sapiens) (P19793 whole entry, looked up): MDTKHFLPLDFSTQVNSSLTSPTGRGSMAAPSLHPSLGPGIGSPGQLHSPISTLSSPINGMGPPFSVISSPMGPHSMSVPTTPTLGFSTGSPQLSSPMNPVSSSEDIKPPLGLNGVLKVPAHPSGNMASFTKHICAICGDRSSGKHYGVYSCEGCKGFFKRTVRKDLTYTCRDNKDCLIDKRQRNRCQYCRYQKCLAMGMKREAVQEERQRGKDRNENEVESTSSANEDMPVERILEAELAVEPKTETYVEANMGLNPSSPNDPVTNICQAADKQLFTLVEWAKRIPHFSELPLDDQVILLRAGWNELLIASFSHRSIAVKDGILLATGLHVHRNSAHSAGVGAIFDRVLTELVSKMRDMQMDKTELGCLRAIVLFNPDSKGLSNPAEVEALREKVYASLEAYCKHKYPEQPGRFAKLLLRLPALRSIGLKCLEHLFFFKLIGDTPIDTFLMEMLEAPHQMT

SMILES | Potency | activation
Cc1ccnc2c1NC(=O)c1cccnc1N2C1CC1 | 11.4 µM (active) and inactive | –
CC(C(O)c1ccc(O)cc1)N1CCC(Cc2ccccc2)CC1 (stereo unspecified) | – | -1.22% [at 35.3 µM] (inactive)
NCCCCCC(=O)O | – | -5.75% [at 35.3 µM] (inactive)
NC12CC3CC(CC(C3)C1)C2 | – | -0.627% [at 35.3 µM] (inactive)
CC(=O)OCCOCCOCCOC(C)=O | inactive and 12.3 µM (active) | –
CC[C@@H](N)CO | – | 8.28% (inactive)
CCC(CO)(CO)COCC(CC)(CO)CO | – | 11.7% (inactive)
COc1ccc(Cc2cnc(N)nc2N)cc1OC | – | 0.422% [at 35.3 µM] (inactive)
O=C(OCc1ccccc1)c1ccc(O)cc1 | inactive | –
CCCC(=O)c1ccccc1 | – | 3.95% (inactive)
COc1nc(C)nc(Cl)c1NC1=NCCN1 | – | 2.85% [at 35.3 µM] (inactive)
CCCCN(CCO)CCCC | – | 5.5% (inactive)
COc1ccc(COC(C)=O)cc1 | inactive | –
CC(=O)CC(C)=O | – | 3.61% (inactive)
CCN1CCCC1CNC(=O)c1cc(S(=O)(=O)CC)c(N)cc1OC (stereo unspecified) | – | 3.74% [at 35.3 µM] (inactive)
C1COC(NC(C2CC2)C2CC2)=N1 | – | 0.231% [at 35.3 µM] (inactive)
NC(N)=NC(=O)Cc1c(Cl)cccc1Cl | – | 8.21% [at 35.3 µM] (inactive)
CCC(=O)/C=C/C1C(C)=CCCC1(C)C (stereo unspecified) | inactive | –
C=C(C)C(=O)O | inactive | –

SMILES | Potency | activation
CC(C)(C)c1ccccc1 | – | -6.34% (inactive)
[Cl][In]([Cl])[Cl] | – | 3.31% (inactive)
Cc1occc(=O)c1OC(=O)C(C)C | – | -6.58% (inactive)
NC(N)=Nc1nc(CSCC/C(N)=N/S(N)(=O)=O)cs1 | inactive | –
CCCCCCCCCCCCCCCCCl | – | 0.473% [at 15.8 µM] (inactive)
COC(c1ccccc1)(c1ccccc1)[C@H](Oc1nc(C)cc(C)n1)C(=O)O | – | -7.63% [at 35.3 µM] (inactive)
CCCCC/C=C/CC1CC(=O)OC1=O (stereo unspecified) | – | 2.29% (inactive)
O=C(O)c1cc(Cl)cc(Cl)c1 | – | -0.0592% (inactive)
CCn1cc(C(=O)O)c(=O)c2cc(F)c(N3CCNC(C)C3)c(F)c21 (stereo unspecified) | – | 8.99% [at 35.3 µM] (inactive)
O=C(O)c1cn(-c2ccc(F)cc2)c2cc(N3CCNCC3)c(F)cc2c1=O | inactive | –
CC(=O)CC(=O)Nc1ccc2[nH]c(=O)[nH]c2c1 | – | 0.961% (inactive)
OCC(CO)N[C@H]1C[C@](O)(CO)[C@@H](O)[C@H](O)[C@H]1O | – | 9.06% [at 35.3 µM] (inactive)
C#CC(C)(CC)OC(=O)c1ccccc1C(=O)O (stereo unspecified) | – | -1.61% [at 35.3 µM] (inactive)
c1cnc2cc3c(cc2n1)C1CNCC3C1 | – | 3.7% [at 35.3 µM] (inactive)
NCCO | – | 11.1% (inactive)
CC(=O)Nc1ccc(C(=O)CCl)cc1 | 11 µM (active) | –
c1ccc2c(c1)CCCC2C1=NCCN1 (stereo unspecified) | – | 6.59% [at 35.3 µM] (inactive)
CC(C)CCOC(=O)c1ccc(N(C)C)cc1 | – | -15% [at 35.3 µM] (inactive)
